The text below walks through data of PubChem BioAssay AID770 (SRMLSC, 2007).

The nature of the assay: HT29 colon tumor cell growth inhibition, primary screen, imaging, high content imaging, 24 h, CellTiter-Glo (AID 770).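 As to condensed nuclei: share of cells whose nuclear area falls below control median minus 1.5 SD.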 To be noted: HT29 cell number by imaging, at 10 µM, stronger effect = higher value; for condensed nuclei: measured here: percent cells with condensed nuclei.
Setting [1] is: measured here: ATP CellTiter-Glo viability.

Structures are written as SMILES. Among all 3,300 compounds or so, fewer than 10 were called active.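 The calls were made as follows: active = growth inhibition above 90% in viable cell count at a single dose; inactive = growth inhibition below 90%.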 Not all results are given here.

In the case of `CCCCN(C(=O)CCC(=O)O)C1CC(=O)N(c2ccc(OCCC)cc2)C1=O` (centres undefined), the growth inhibition was 20.1% (inactive) and the condensed nuclei came out at 1.69%. For the same molecule, the growth inhibition under setting [1] worked out at 7.14%.

Turning to `CCOC(=O)N1CCN(c2ncnc3c2cnn3-c2ccc(OC)cc2)CC1`, the growth inhibition is 17% (inactive) and the condensed nuclei was determined as 3.96%. Also, the growth inhibition under setting [1] amounted to 5.78%.

With `COc1ccc(C2C(C(C)=O)=C(O)C(=O)N2c2nccs2)cc1OC` (centres undefined), the growth inhibition was 6.29% (inactive) and the condensed nuclei turned out to be 3.31%. Moreover, under setting [1], the growth inhibition is -2.95%.

Take `COc1cccc2c1C(=O)c1c(O)c3c(c(O)c1C2=O)C[C@@](O)(C(C)=O)C[C@@H]3O[C@H]1C[C@H](N)[C@H](O)[C@H](C)O1`: the growth inhibition is 96.9% (active) and the condensed nuclei was found to be 8.82%. Moreover, under setting [1], the growth inhibition turned out to be 33.6%.

As to `C=CCOc1ccc(C2/C(=C(\O)c3ccc(F)cc3)C(=O)C(=O)N2CCCN(C)C)cc1` (centres undefined), the growth inhibition was 12.6% (inactive) and the condensed nuclei stood at 0.82%. Moreover, under setting [1], the growth inhibition was -2.77%.

Regarding `COc1ccc(CNC(=O)[C@H](C)NC(=O)C2CCN(S(=O)(=O)c3ccc(C)cc3)CC2)cc1`, the growth inhibition was -1% (inactive) and the condensed nuclei was determined as 4.4%. The growth inhibition under setting [1] is -14.3%.

Consider `Nc1nonc1-c1noc(N2CCOCC2)n1`, for which the growth inhibition is -12.5% (inactive) and the condensed nuclei turned out to be 1.72%. Under setting [1], the growth inhibition is -12.3%.

Turning to `COc1cccc(NC(=O)c2cc(C(=O)Nc3cccc(OC)c3)n(C)n2)c1`, the growth inhibition is -5.68% (inactive) and the condensed nuclei is 6.71%. Moreover, under setting [1], the growth inhibition was 22.7%.

Regarding `CCC(NC(=O)Nn1cnnc1)(C(F)(F)F)C(F)(F)F`, the growth inhibition is 3.51% (inactive) and the condensed nuclei was determined as 2.8%. Further, the growth inhibition under setting [1] was -0.07%.

Take `CN(C)/C=C1\N=C(c2cccs2)OC1=O`: the growth inhibition was 21% (inactive) and the condensed nuclei came out at 2.88%. Under setting [1], the growth inhibition is 8.97%.

Regarding `Cc1[nH]c(=O)[nH]c(=O)c1S(=O)(=O)N1CCCC1`, the growth inhibition was 7.67% (inactive) and the condensed nuclei was 3.07%. Moreover, the growth inhibition under setting [1] is -13.2%.

Turning to `N#CCSc1nc2c(cc1C#N)CCCCCC2`, the growth inhibition was 27.6% (inactive) and the condensed nuclei amounted to 3.85%. Further, the growth inhibition under setting [1] is 16.5%.

`CCCOc1ccc(/C(O)=C2/C(=O)C(=O)N(CCN(C)C)C2c2ccncc2)cc1` (centres undefined): the growth inhibition is -14% (inactive) and the condensed nuclei worked out at 5.23%. The growth inhibition under setting [1] was -1.78%.

Turning to `CCOc1ccc(-n2c(SCc3ccc(C#N)cc3)nnc2-c2cccnc2)cc1`, the growth inhibition is 17.1% (inactive) and the condensed nuclei was 4.78%. In addition, the growth inhibition under setting [1] is -9.28%.

For the molecule `COC(=O)CSc1nc(C)c(C(C)=O)cc1C#N`, the growth inhibition was 14.2% (inactive) and the condensed nuclei turned out to be 4.87%. The growth inhibition under setting [1] was -9.13%.

As for `CCSc1nnc(NC(=O)C(CC)(C(F)(F)F)C(F)(F)F)s1`, the growth inhibition was 3.79% (inactive) and the condensed nuclei worked out at 3.03%. Further, the growth inhibition under setting [1] is -3.56%.

Take `C=CCc1c(C)nc(SCCC)[nH]c1=O`: the growth inhibition is -39.5% (inactive) and the condensed nuclei was found to be 4.83%. In addition, the growth inhibition under setting [1] is 9.14%.

Consider `CCOc1cc(C2Nc3ccccc3C(=O)N2c2ccccc2OC)ccc1O` (centres undefined), for which the growth inhibition is 1.14% (inactive) and the condensed nuclei is 1.12%. Moreover, under setting [1], the growth inhibition is -2.4%.

`CCc1cc(=O)oc2cc(C)c(CN3CCCC3)c(O)c12`: the growth inhibition was 22.4% (inactive) and the condensed nuclei amounted to 4.19%. Besides, the growth inhibition under setting [1] was 0.04%.

`CCOC(=O)c1[nH]c2cc3c(cc2c1NC(=O)CN1CCC(C)CC1)OCO3`: the growth inhibition is 37.9% (inactive) and the condensed nuclei turned out to be 3.55%. For the same molecule, the growth inhibition under setting [1] is 20%.

As for `CCOc1ccc2c(C)nc(NC3=NC(C)(C)C=C(C)N3)nc2c1`, the growth inhibition was 18.5% (inactive) and the condensed nuclei turned out to be 3.47%. Also, the growth inhibition under setting [1] came to 16.6%.

`Cc1ccc(N2CN=c3s/c(=C\c4cccnc4)c(=O)n3C2)cc1`: the growth inhibition is 8.42% (inactive) and the condensed nuclei turned out to be 1.92%. For the same molecule, under setting [1], the growth inhibition was 6.47%.

Consider `CCN(CC)C(=O)COn1c(SCC(=O)N(CC)CC)nc2ccccc2c1=O`, for which the growth inhibition was 28.8% (inactive) and the condensed nuclei was 5.68%. In addition, the growth inhibition under setting [1] was -9.22%.

Consider `COC(=O)c1ccc(C2/C(=C(/O)c3ccc(OC)cc3)C(=O)C(=O)N2Cc2ccco2)cc1` (centres undefined), for which the growth inhibition was 26.5% (inactive) and the condensed nuclei is 4.2%. Under setting [1], the growth inhibition was -0.21%.

`Cn1ncc2nc[nH]c(=O)c21`: the growth inhibition is 27.4% (inactive) and the condensed nuclei was 2.08%. Further, the growth inhibition under setting [1] was 0.04%.

For `Cc1cccc(C)c1NC(=O)CSCC(=O)c1ccc(O)c(O)c1`, the growth inhibition is 24.8% (inactive) and the condensed nuclei came to 7.02%. The growth inhibition under setting [1] is -2.15%.

In the case of `N#CC1=C2SCC(O)(c3ccccc3)N2C(=O)CC1c1ccccc1` (centres undefined), the growth inhibition is 90.7% (active) and the condensed nuclei came to 46%. Further, under setting [1], the growth inhibition worked out at 28.5%.

Consider `CC1(C)Cc2c(c(N3CCOCC3)nc3sc(C#N)c(N)c23)CS1`, for which the growth inhibition was 16.1% (inactive) and the condensed nuclei amounted to 14%. The growth inhibition under setting [1] was 12.8%.

On to `O=C(c1ccco1)N1CCN(CCOCCOc2cccc3ccccc23)CC1`, for which the growth inhibition is -0.64% (inactive) and the condensed nuclei came to 4.04%. For the same molecule, the growth inhibition under setting [1] worked out at -9.08%.

Regarding `COc1ccc(OC)c(C2NC(=O)c3sc(=S)n(-c4ccccc4)c3N2)c1` (centres undefined), the growth inhibition was 36.6% (inactive) and the condensed nuclei turned out to be 4.81%. In addition, the growth inhibition under setting [1] worked out at 16.9%.

Consider `COc1ccc(-c2onc(C)c2-c2ccccc2)c(O)c1`, for which the growth inhibition is 25.2% (inactive) and the condensed nuclei came to 4.31%. In addition, the growth inhibition under setting [1] is -2.05%.

For the molecule `CCCOc1ccc(C2NC(=O)NC2=O)cc1` (centres undefined), the growth inhibition is 10.6% (inactive) and the condensed nuclei came to 16%. The growth inhibition under setting [1] amounted to -11.9%.

Take `c1ccc(OCc2nn3c(C4CCCCC4)nnc3s2)cc1`: the growth inhibition is 0.33% (inactive) and the condensed nuclei is 2.15%. Also, under setting [1], the growth inhibition was -3.2%.

On to `COc1ccc(C2NC(=O)NC(O)(C(F)(F)F)C2C(=O)c2ccc(F)cc2)cc1` (centres undefined), for which the growth inhibition is -33.6% (inactive) and the condensed nuclei was 2.45%. Under setting [1], the growth inhibition is 0.76%.

Turning to `CCOC(=O)C1CCN(c2nc3ccccc3nc2C(C#N)C(=O)OC(C)COC)CC1` (centres undefined), the growth inhibition is -2.37% (inactive) and the condensed nuclei is 15.8%. For the same molecule, the growth inhibition under setting [1] was 11.6%.

For the molecule `Cc1nc2sc(C#N)c(N)c2c2c1CCCC2`, the growth inhibition is -26.7% (inactive) and the condensed nuclei was 1.98%. For the same molecule, under setting [1], the growth inhibition is -6.54%.

In the case of `Cc1nc(Nc2ncc3c(n2)CCCC3=O)nc2ccccc12`, the growth inhibition was -21.1% (inactive) and the condensed nuclei turned out to be 3.04%. The growth inhibition under setting [1] was -26.2%.

Take `Nc1nnnn1CC(=O)OCc1cccc(Br)c1`: the growth inhibition is -17.1% (inactive) and the condensed nuclei is 1.92%. For the same molecule, the growth inhibition under setting [1] was -5.1%.
